Compounds with a hit are over-represented: about 28% of the library has one in this group of screens.
Pyk2 oligo antag – blocks oligomerization of human Pyk2 in cells; Q14289; Q293 cells, Pyk2 FERM NanoBiT luminescence; active compounds read low; AID 1347419; 99,000 compounds, 0.83% hits; z-score (the deposit names both 25 µM and 10 µM);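 active means Z-score of -3 or lower, scaled per plate to the spread of control and sample wells; inactive means z-score above -3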;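 further: negative z-score means lost luminescence so less FERM oligomerization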
CYP2C19 activ – activators of human cytochrome P450 2C19. P33261. recombinant CYP2C19, luciferin-H EGE luminescence; active compounds read high; 0 = fully inhibited enzyme, 1 = untreated enzyme. activation factor at 5 µM. 96,000 tested, under 10 active. AID 1025;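 active means activation factor of at least 2 at 5 µM in the primary screen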;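 further: 0 = wells with 2.5 mM tranylcypromine and 1 = vehicle-only wells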
CYP2C9 inhib – blocks human cytochrome P450 2C9; CYP2C9 Supersomes, luciferin-H conversion, luminescence; 96,000 compounds, 20% hits; inhibition, % at 5 µM; AID 777; P11712;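 active means blocking of liver enzyme CYP2C9 beyond about 50% at 5 µM, limit read from the data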
CYP2C19 inh – inhibitors of human CYP2C19. CYP2C19 Supersomes, luciferin-H EGE luminescence, 30 min. inhibition, % at 5 µM. 96,000 compounds, 21% hits. AID 778;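 active means CYP2C19 inhibition above a set limit at 5 µM in the primary screen, cut at about 50% in these data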;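 further: plate controls were negative control wells for no effect and 2.5 mM tranylcypromine positive control for full effect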
CYP2C9 activ – CYP2C9 (human) activation. P11712. recombinant CYP2C9, luciferin-H conversion, luminescence; active compounds read high; factor 1 = untreated enzyme, 0 = blocked. activation factor at 5 µM. 96,000 compounds, 1.4% hits. AID 1024;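 active means activation factor of 2 or more for CYP2C9 at a 5 µM dose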;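 further: 0 = sulfaphenazole-blocked wells and 1 = vehicle-only wells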
Starred values were filed as active, the others as inactive; x = no result shown.

SMILES	Pyk2 oligo antag	CYP2C19 activ	CYP2C9 inhib	CYP2C19 inh	CYP2C9 activ
O=C(O)CCC(=O)c1c[nH]c2ccccc12	2.35	1	-6.6	3.5	1.1
Cc1cc(C)cc(N(CC(=O)N2CCc3ccccc32)S(=O)(=O)c2c(C)noc2C)c1	x	1	11.7	4.7	0.9
CN(C)C(=O)CSc1nc2ccccc2c(=O)[nH]1	-0.04	1.1	-11.9	-13.0	1.1
COc1ccc(N2C(=O)c3ccccc3NC23CCC(C)CC3)cc1 (stereo not drawn)	-0.64	1.1	-1.9	-7.6	1
O=C(Oc1cccc2cccnc12)c1ccc2c(c1)OCCO2	0.19	0.6	-231.1	44.8	3.3*
N#CCCn1c(SCC(=O)NCCc2ccc(F)cc2)nc2ccccc21	-0.37	0.2	46.8	82.5*	0.5
O=C(NCC(=O)N(Cc1cccs1)C(C(=O)NC1CCCC1)c1ccncc1)c1ccco1 (stereo not drawn)	-0.12	0.4	71.9*	61.1*	0.3
FC(F)(F)c1cc(-c2ccc(Cl)cc2)nc(NCc2cccnc2)n1	-3.02*	0.5	45.6	48.7	0.5
COc1ccc(/C=N/n2cnnc2SCc2ccc(OC)cc2)cc1	0	0.8	1.0	19.9	1
Cc1nc2ccc(NC(=O)Cn3cnc4c3c(=O)n(C)c(=O)n4C)cc2s1	x	1	12.8	0.9	0.9
CCn1c(SCC(=O)Nc2oc(-c3ccccc3)c(-c3ccccc3)c2C#N)nnc1-c1ccco1	-1.93	0.1	96.5*	94.4*	0
O=S1(=O)C=CC(N2CCOCC2)C1 (stereo not drawn)	-0.12	1.1	-20.1	-12.4	1.2
CCOC(=O)C(CC)n1nc(C)n2c(cc3occc32)c1=O (stereo not drawn)	-0.14	0.9	71.2*	12.3	0.3
Fc1ccc(Sc2cc(Cl)c(-c3ccccc3)nn2)cc1	-3.49*	0.5	56.6*	45.4	0.4
Cc1ccc(S(=O)(=O)/N=C2\C(=O)c3ccccc3C([O-])=C2n2cc[n+](CCC(C)C)c2)cc1	0.51	0.8	52.6*	22.3	0.5
COC(=O)CNC(=O)CN1C(=O)N(c2cccc(Cl)c2)C(N(O)C(=O)Nc2cccc(Cl)c2)C1(C)C (stereo not drawn)	0.18	0.8	20.9	16.9	0.8
CCOC(=O)C(C)Oc1nc(Oc2ccccc2)nc(N(C)C)n1 (stereo not drawn)	0.57	0.4	29.6	57.1*	0.7
Cc1ccc(N2C(=O)CC(Sc3ncn[nH]3)C2=O)cc1C (stereo not drawn)	0.77	0.7	14.7	26.4	0.9
COc1ccc(OC)c(NC(=O)CN2C(=O)NC3(CCOc4ccccc43)C2=O)c1 (stereo not drawn)	-0.45	0.4	44.2	56.8*	0.6
CCOC(=O)C1=c2s/c(=C\c3cccnc3)c(=O)n2C(N)=C(C(=O)OC)C1c1cccnc1 (stereo not drawn)	-0.62	0.1	87.6*	89.7*	0.1
COc1ccc(N2CC(C)Cn3c2nc2c3c(=O)[nH]c(=O)n2C)cc1 (stereo not drawn)	-0.37	1	16.1	4.8	0.8
O=C1NCCc2cc3c(cc21)OCO3	0.42	x	x	x	x
COc1ccc(Br)cc1C(=O)Nc1cccc(NC(=O)c2ccco2)c1	-2.05	0.1	13.3	88.5*	0.9
COC(=O)c1ccccc1NC(=O)C1CCCN(S(=O)(=O)c2ccc(OC)cc2)C1 (stereo not drawn)	1.75	0.5	72.7*	53.6*	0.3
CCOC(=O)/C(C#N)=C/c1cc(C)n(-c2ccc(Br)cc2)c1C	x	1.1	0.7	-6.1	1
SMILES	Pyk2 oligo antag	CYP2C19 activ	CYP2C9 inhib	CYP2C19 inh	CYP2C9 activ
CN(C)S(=O)(=O)N1CCN(c2ccccc2Cl)CC1	0.23	0.1	81.3*	91.6*	0.2
CCN(CC)CCCNc1nc(-c2ccccc2)nc2ccccc12	-0.22	x	x	x	x
CCN(CCCNC(=O)CCCN1C(=O)COc2ccc(C)cc21)c1cccc(C)c1	0.37	0.5	58.3*	50.3*	0.4
O=C(Nc1ccc(N2CCOCC2)c(F)c1)c1ccncc1	-0.41	0.5	64.9*	52.0*	0.4
Cc1ccc(C(=O)COC(=O)c2ccccc2N2C(=O)C3C4CCC(C4)C3C2=O)cc1C (stereo not drawn)	0.3	1.1	-1.1	-11.9	1
COc1ccc(OC)c(S(=O)(=O)NCc2cn3c(C)csc3n2)c1	x	1	-19.4	-1.2	1.2
CC(=O)N1c2ccccc2C(=O)OC1c1cccnc1 (stereo not drawn)	-0.11	0.9	10.1	12.4	0.9
COc1ccc2c(CN(C)c3ccccc3)cc(=O)oc2c1	2.4	0	35.6	96.6*	0.6
CC(C(=O)Nc1ccc2c(c1)OCO2)N(c1ccc(Cl)cc1)S(C)(=O)=O (stereo not drawn)	-0.39	0	93.4*	98.2*	0.1
O=C(COC(=O)c1cccnc1Cl)c1ccc(Cl)cc1Cl	0.75	0.3	-149.4	65.9*	2.5*
O=C(CN1C(=O)CSc2ccccc21)N1CCc2ccccc21	0.74	0.2	40.1	82.1*	0.6
CC1(C(=O)NC2CCCCCCC2)CC1(Cl)Cl (stereo not drawn)	0.24	0.7	7.7	26.8	0.9
COc1ccc(-c2nnc(SC(C)C(=O)Nc3cccc(Cl)c3)o2)cc1 (stereo not drawn)	2.25	0.5	60.8*	48.5	0.4
Cc1ccc(-c2csc(NC(=O)COC(=O)c3cccc(S(=O)(=O)N4CCOCC4)c3)n2)cc1	x	0.9	13.8	14.1	0.9
Cn1c(=O)c2c(-c3ccccc3F)c3c(nc2n(C)c1=O)-c1ccccc1C3O (stereo not drawn)	-0.41	x	x	x	x
CCCCS(=O)CC(COCc1ccccc1)OC(=O)CSc1nc(C)cc(C)n1 (stereo not drawn)	0.9	0.7	12.5	25.4	0.9
COc1ccccc1OCC(=O)N1CCN(c2ccccc2OC)CC1	0.31	0.6	29.5	40.3	0.7
COC(=O)C1CCN(S(=O)(=O)c2ccc(OC)cc2)CC1	1.32	0.1	-32.6	89.0*	1.3
O=C1CC(N(Cc2ccco2)C(=O)Nc2ccc(F)cc2)C(=O)N1c1ccc(F)cc1 (stereo not drawn)	0.31	0.2	52.1*	79.7*	0.5
CC1CCCC(NC(=O)c2ccc3c(c2)N(Cc2ccccc2)C(=O)CS3=O)C1C (stereo not drawn)	x	0.6	76.3*	41.8	0.2
COCCCNC(=O)C1CCN(C(=O)Nc2ccc(Cl)cc2)CC1	-0.26	0.9	13.8	11.9	0.9
Cc1nc(CS(=O)(=O)c2ccc(Cl)cc2)cc(N2CCOCC2)n1	-0.22	0.2	52.6*	80.5*	0.5
COc1ccc(N2C(=O)CCC(C(=O)N3CCOCC3)C2c2ccc(F)cc2)cc1 (stereo not drawn)	0.28	1	8.2	0.9	0.9
Cc1cc(NC(=O)COC(=O)c2cc(S(=O)(=O)N3CCOCC3)ccc2N2CCCCC2)no1	-0.32	0.9	18.3	12.5	0.8
Cc1nn(-c2ccccc2)c2[nH]c(=O)c(CNCCN3CCOCC3)cc12	0	1	-0.2	-4.1	1
CCn1c(CCNC(=O)c2ccccc2Cl)n[nH]c1=S	-0.19	1	8.0	2.0	0.9
Cc1cccc(C)c1OC1(c2ccccc2)OC(=O)c2ccccc21 (stereo not drawn)	-1.36	0.2	69.2*	81.5*	0.3

From PubChem BioAssay
